Source: PubChem (several laboratories)
In the library only some 2.9% were active in any assay of this set; here they are far more common.
DAGLB inh: diacylglycerol lipase beta (human) inhibition; HEK293T DAGLB membrane lysate, EnzChek fluorogenic substrate; 340,000 tested, 0.059% active; AID 504411; inhibition, % at 5.17 µM; in the data active = inhibition above about 34%;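 note: 0% = enzyme with vehicle and 100% = wells lacking enzyme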
sPLA2-III inh: Inhibits HGIII-sPLA2 liposome hydrolysis, primary screen. Q9NZ20. QFRET BODIPY PC-A2 liposome hydrolysis, fluorescence. inhibition, % at 12.2 µM. 370,000 tested, 0.56% active;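 active = inhibition above mean plus 3 SD of compounds lying within the high and low control bounds, cut at about 19% in these data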;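 note: 0% = median of test compound wells and 100% = no enzyme DMSO wells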
Rtt109 HAT inh: C. albicans Rtt109 histone acetyltransferase inhibition; Q5AAJ8; inhibition, % at 34.9 µM; 330,000 tested, 0.16% active; purified Rtt109/Vps75, ThioGlo CoA-SH fluorescence, 4 h;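 active = inhibition of at least 50% in every replicate; inconclusive = best replicate reaches 50% inhibition but some replicates fall short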
Cardio protect: myocardial damage modulation in H9c2 cells. H9c2 cardiomyocytes, H2O2 injury protection, ATPLite, 2 h. 360,000 tested, 0.63% active. protection from H2O2 cell death, % at 20 µM;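 active = compounds giving at least 50% protection of heart cells from peroxide-induced death in the single-dose screen, raw or plate-pattern-corrected value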;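 note: 0% = DMSO wells with peroxide and 100% = DMSO wells without peroxide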
ABHD5 PLIN5 PPI: blocks binding of human ABHD5 to perilipin-5. Q00G26+Q8WTS1. Split G. princeps luciferase complementation, luminescence, 4 h. inhibition, % at 4 µM. 360,000 tested, 0.78% active. AID 602281;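 active = inhibition above the mean inhibition across every tested compound plus 3 SD, cut at about 22% in these data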;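 note: 0% = DMSO only wells and the 100% control is not disclosed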
Myeloid diff MLP: compounds promoting myeloid differentiation | ER-HoxA9 myeloid progenitors, lysozyme-GFP differentiation, flow cytometry | calls only at 10 µM | 360,000 tested, 1% active;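 active = normalized GFP-positive differentiation at or above the plate's own cutoff, the solvent-only control mean plus 3 SD; inconclusive = no clear call, values can overlap the other calls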;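 note: cells exposed to compound for four days before flow analysis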
ABHD5-PLIN5 conf: confirmation of human ABHD5-PLIN5 interaction inhibitors | shares compounds with ABHD5 PLIN5 PPI | biochemical ABHD5-PLIN5 interaction, luminescence | inhibition, % at 4 µM | 2,200 tested, 67% active | AID 651612; in the data active = inhibition above about 23%;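 note: 0% = DMSO vehicle wells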
HNF4 split-luc: HNF4 split-luciferase signal hit, counter-screen. shares compounds with ABHD5 PLIN5 PPI. HNF4 dimerization, luminescence, biochemical. inhibition, % at 4 µM. 2,200 tested, 77% active. AID 651674;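 active = mean inhibition across replicate wells exceeding the computed hit threshold, cut at about 13% in these data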;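 note: light from luciferase halves that rejoin when HNF4 fusion proteins dimerize; 0% = DMSO only wells and the 100% control is not given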
Target sequence (P41235 whole entry, looked up, the tested form may be a part): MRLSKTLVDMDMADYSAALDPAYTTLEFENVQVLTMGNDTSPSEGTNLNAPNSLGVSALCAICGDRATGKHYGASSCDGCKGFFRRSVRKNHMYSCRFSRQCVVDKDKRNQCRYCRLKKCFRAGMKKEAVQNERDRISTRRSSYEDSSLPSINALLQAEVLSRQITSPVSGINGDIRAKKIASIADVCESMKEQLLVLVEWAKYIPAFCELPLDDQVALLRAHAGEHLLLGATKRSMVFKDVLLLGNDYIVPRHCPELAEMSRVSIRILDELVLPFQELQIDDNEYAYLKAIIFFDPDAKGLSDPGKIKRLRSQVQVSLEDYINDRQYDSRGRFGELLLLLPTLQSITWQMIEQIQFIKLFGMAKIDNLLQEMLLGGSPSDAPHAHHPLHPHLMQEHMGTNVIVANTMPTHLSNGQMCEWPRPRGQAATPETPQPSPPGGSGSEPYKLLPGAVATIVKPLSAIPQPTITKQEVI
Starred values were filed as active, the others as inactive.

`COc1ccc(/C=C/C(=O)c2ccccc2)cc1Cn1nnc2ccccc21` gave DAGLB inh -3, sPLA2-III inh -10, Rtt109 HAT inh -1, Cardio protect -7, ABHD5 PLIN5 PPI 31*, Myeloid diff MLP inactive, ABHD5-PLIN5 conf 73* and HNF4 split-luc 66*.
Screening NS(=O)(=O)c1ccc(N=Nc2ccc(O)c3ncccc23)cc1 returned DAGLB inh 25, sPLA2-III inh 46*, Rtt109 HAT inh 16, Cardio protect 21, ABHD5 PLIN5 PPI 24*, Myeloid diff MLP inconclusive, ABHD5-PLIN5 conf 29* and HNF4 split-luc 20*.
For CCN1CCN(Cc2ccc(NC(=O)c3ccc(C)c(/C=C/c4cnc(Nc5cc(N6CCNCC6)nc(C)n5)cn4)c3)cc2C(F)(F)F)CC1 the results were DAGLB inh -21, Rtt109 HAT inh 25, Cardio protect -23, ABHD5 PLIN5 PPI 28*, Myeloid diff MLP inactive, ABHD5-PLIN5 conf 36* and HNF4 split-luc 5.
For Cc1ccc(OCC(=O)Nc2cccc(O)c2)cc1C the results were DAGLB inh -1, sPLA2-III inh -14, Rtt109 HAT inh -5, Cardio protect -10, ABHD5 PLIN5 PPI -4 and Myeloid diff MLP inactive.
Screening O=C(CN1C(=O)c2ccccc2C1=O)OCC(=O)N1CCc2ccccc2C1 returned DAGLB inh -1, sPLA2-III inh 5, Rtt109 HAT inh 2, Cardio protect 6, ABHD5 PLIN5 PPI 5 and Myeloid diff MLP inactive.
COc1ccc(CN2CC(=O)N(c3ccc(Cl)cc3)C2=S)cc1OC was read as DAGLB inh -3, sPLA2-III inh -84, Rtt109 HAT inh -3, Cardio protect -11, ABHD5 PLIN5 PPI 2 and Myeloid diff MLP inactive.
CCC(c1nnc(SCC(=O)Nc2cc(C)on2)o1)N(C)C (stereo unspecified) was read as DAGLB inh 3, sPLA2-III inh 7, Rtt109 HAT inh 4, Cardio protect 6, ABHD5 PLIN5 PPI -8 and Myeloid diff MLP inactive.
For COc1ccc2ccccc2c1/C=N/NC(=O)c1cccc(Br)c1 the results were DAGLB inh -3, sPLA2-III inh 0, Rtt109 HAT inh 5, Cardio protect -1, ABHD5 PLIN5 PPI 0 and Myeloid diff MLP inactive.
Screening COc1cc(C2C3=C(CC(c4ccco4)CC3=O)Nc3ccccc3N2C(C)=O)cc(OC)c1OC (stereo unspecified) returned DAGLB inh 1, sPLA2-III inh -6, Rtt109 HAT inh 2, Cardio protect 5, ABHD5 PLIN5 PPI 12 and Myeloid diff MLP inactive.
Screening Cc1[nH]c2ccccc2c(=O)c1C(=O)/C=C/c1ccccc1 returned DAGLB inh 1, sPLA2-III inh 1, Rtt109 HAT inh 6, Cardio protect 18, ABHD5 PLIN5 PPI 32*, Myeloid diff MLP inconclusive, ABHD5-PLIN5 conf 63* and HNF4 split-luc 56*.
Screening COc1ccc(NC(=O)C(c2ccnc3ccccc23)n2c(=O)c(-c3ccco3)nc3ccccc32)cc1 (stereo unspecified) returned sPLA2-III inh -2, ABHD5 PLIN5 PPI 36*, Myeloid diff MLP inactive, ABHD5-PLIN5 conf 25* and HNF4 split-luc 6.
CCN(CC)c1ncnc2c1ncn2[C@H]1CN(Cc2ccccc2)C[C@@H](COC(C)=O)O1 was read as sPLA2-III inh 1, Cardio protect 4, ABHD5 PLIN5 PPI -7 and Myeloid diff MLP inactive.
`CC(=O)Nc1ccc(C(=O)/C=C/c2ccco2)cc1` gave DAGLB inh 0, sPLA2-III inh -4, Rtt109 HAT inh 1, Cardio protect 6, ABHD5 PLIN5 PPI 29*, Myeloid diff MLP inactive, ABHD5-PLIN5 conf 52* and HNF4 split-luc 57*.
Screening COc1ccc(Oc2ccc(/C=C/C(=O)c3ccc(O)cc3)cc2[N+](=O)[O-])cc1 returned DAGLB inh 7, sPLA2-III inh -22, Rtt109 HAT inh 0, Cardio protect -22, ABHD5 PLIN5 PPI 28*, Myeloid diff MLP inactive, ABHD5-PLIN5 conf 80* and HNF4 split-luc 65*.
For CCOC(=O)c1[nH]c(C)c(C(=O)Nc2ccc(Cl)cc2)c1C the results were DAGLB inh -2, sPLA2-III inh 7, Rtt109 HAT inh -5, Cardio protect -1, ABHD5 PLIN5 PPI -2 and Myeloid diff MLP inactive.
CCOC(=O)c1c(-c2ccc(C)o2)csc1NC(=O)COC(=O)c1cccs1 was read as DAGLB inh -20, sPLA2-III inh -5, Rtt109 HAT inh 4, Cardio protect 26, ABHD5 PLIN5 PPI 27*, Myeloid diff MLP inactive, ABHD5-PLIN5 conf 10 and HNF4 split-luc 28*.
`Cc1ccccc1OCC(O)Cn1c2ccccc2c2ccccc21` (stereo unspecified) gave DAGLB inh -7, sPLA2-III inh -17, Cardio protect -20, ABHD5 PLIN5 PPI -5 and Myeloid diff MLP inactive.
For O=C(C#Cc1ccccc1)c1ccccc1 the results were DAGLB inh -7, sPLA2-III inh -2, Cardio protect -11, ABHD5 PLIN5 PPI 25*, Myeloid diff MLP inactive, ABHD5-PLIN5 conf 78* and HNF4 split-luc 107*.
O=C(C=Cc1ccco1)c1ccc2ccccc2c1 was read as DAGLB inh -2, sPLA2-III inh 5, Rtt109 HAT inh 0, Cardio protect -11, ABHD5 PLIN5 PPI 37*, Myeloid diff MLP inactive, ABHD5-PLIN5 conf 64* and HNF4 split-luc 54*.
Screening CCc1nnc(NC(=O)c2nc(S(=O)(=O)Cc3cccc(C)c3)ncc2Cl)s1 returned DAGLB inh 1, sPLA2-III inh 1, Rtt109 HAT inh 19, Cardio protect 13, ABHD5 PLIN5 PPI 33*, Myeloid diff MLP inconclusive, ABHD5-PLIN5 conf 82* and HNF4 split-luc 49*.
Clc1nssc1=Nc1nncs1 was read as DAGLB inh 2, sPLA2-III inh 5, Rtt109 HAT inh 1, Cardio protect 9, ABHD5 PLIN5 PPI 73*, Myeloid diff MLP inactive, ABHD5-PLIN5 conf 64* and HNF4 split-luc 101*.
CCCSc1ccc([C@H]2N[C@@](C)(C(=O)OC)[C@H]3C(=O)N(CC)C(=O)[C@@H]23)cc1 was read as DAGLB inh -9, sPLA2-III inh 4, Rtt109 HAT inh 9, Cardio protect -6, ABHD5 PLIN5 PPI 1 and Myeloid diff MLP inactive.
For C#CCNC(=O)C1=C[C@H](C2CCCCC2)[C@@H](CCCO)[C@H](OCC)O1 the results were DAGLB inh -2, sPLA2-III inh -1, Rtt109 HAT inh 7, Cardio protect -2, ABHD5 PLIN5 PPI 101*, Myeloid diff MLP inactive, ABHD5-PLIN5 conf 3 and HNF4 split-luc 1.
